From PubChem BioAssay (EPA / NIEHS) come the findings set out here.

The structures appear in SMILES notation. Records with an inconclusive call do not appear. Some compounds were tested as several samples or in several runs, with calls that do not always agree. Active and inactive are the calls of the source. The calls were made as follows: active = hit-call score of the fitted dose curve at least 0.9, where 1 is the maximum; inconclusive = response in the unintended direction; inactive = score below 0.9.

A short description of test [1]: ACEA_AR_agonist_AUC_viability: ACEA Biosciences xCELLigence Real-Time Cell Analysis on Androgen Receptor Agonism for Viability (AID 2283775).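 As to AC50: viability read 80 hours after compound addition.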 The procedure, abridged:
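22Rv1 cells; impedance growth kinetics; 8-pt 1:4 dilutions from 100 uM top final, ≤0.5% DMSO; n = 2; 80 h read; AUC viability, loss-of-signal vs DMSO.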

Test [2] in a line: ACEA_AR_antagonist_AUC_viability: ACEA Biosciences xCELLigence Real-Time Cell Analysis on Androgen Receptor Antagonism for Viability (AID 2283776).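 Also: 22Rv1 human prostate cancer cells growing on impedance electrode plates; hits lower the growth signal relative to DMSO meaning cytotoxicity.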 In short, it runs like this: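 Impedance read-out (RT-CES): area under growth curve at 80 h post-dose, loss of signal scored vs DMSO baseline. 22Rv1 cells; 8-pt 1:4 series, top 100 uM final, ≤0.5% DMSO; biological duplicate.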
Test [3] in a line: ACEA_ER_AUC_viability: ACEA Biosciences xCELLigence Real-Time Cell Analysis on Estrogen Receptor Agonism for Viability (AID 2283782).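 Also: hit means loss of impedance signal meaning reduced cell growth or viability.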 The procedure, abridged: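 Read-out: real-time electrical impedance (RT-CES) area under curve, loss of signal taken as reduced viability, normalized to DMSO baseline. T-47D cells, charcoal-stripped serum medium, compounds up to 100 uM final, continuous exposure, 80 h.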

Test [4] in a line: ATG_M_06_XSP1: Attagene TRANS-FACTORIAL Multi-Species (XSP1) HepG2 Assay for M06 Transcription Factor (Internal Marker) (AID 2283790). In short, it runs like this: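 This background-control readout tracks M06 reporter mRNA, measured by RT-PCR and capillary electrophoresis. HepG2 cells transiently carrying the GAL4-UAS reporter panel were dosed for 24 h with 3 nM 6-alpha-fluorotestosterone added for partial AR stimulation; increases were scored relative to DMSO.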

Test [5] is described as follows: ATG_M_61_XSP1: Attagene TRANS-FACTORIAL Multi-Species (XSP1) HepG2 Assay for M61 Transcription Factor (Internal Marker) (AID 2283797). The procedure, abridged: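 Background-control readout: reporter transcripts measured by RT-PCR and capillary electrophoresis 24 h after dosing transiently transfected HepG2 multi-reporter cells, with 3 nM 6-alpha-fluorotestosterone present. Fitted in the positive direction relative to DMSO.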

The target of test [6] is Peroxisome proliferator-activated receptor gamma (Homo sapiens) (UniProt P37231). The test can be described thus: ATG_hPPARg_XSP1: Attagene TRANS-FACTORIAL Multi-Species (XSP1) HepG2 Assay for human Peroxisome Proliferator-activated Receptor gamma (PPARg) (AID 2283800). The procedure, abridged:
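Reporter mRNA induction, measured by RT-PCR with capillary electrophoresis 24 h after dosing, scored as gain over DMSO. Transfected HepG2 cells express exogenous NR-Gal4 chimeras driving GAL4-UAS reporters; medium includes 3 nM 6-alpha-fluorotestosterone.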

The subject of test [7] is zebrafish Peroxisome Proliferator-activated Receptor gamma (PPARg), gene 557037. As to the kind of experiment: ATG_zfPPARg_XSP1: Attagene TRANS-FACTORIAL Multi-Species (XSP1) HepG2 Assay for zebrafish Peroxisome Proliferator-activated Receptor gamma (PPARg) (AID 2283801). The procedure, abridged:
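Trans-activation readout of chimeric zebrafish PPARg–GAL4 in transiently transfected human HepG2 cells, 24 h chemical exposure (medium includes 3 nM 6-alpha-fluorotestosterone). Reporter transcripts measured by RT-PCR and capillary electrophoresis, fitted as gain over DMSO.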

Test [8] has as its target Nuclear receptor subfamily 1 group I member 2 (Mus musculus) (UniProt O54915). The test can be described thus: ATG_mPXR_XSP1: Attagene TRANS-FACTORIAL Multi-Species (XSP1) HepG2 Assay for mouse Pregnane X Receptor (PXR) (AID 2283803). In short, it runs like this:
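Transiently transfected HepG2 cells expressing a receptor-Gal4 chimera drive a GAL4-UAS reporter; 3 nM 6-alpha-fluorotestosterone included. Reporter mRNA read 24 h post-dose by RT-PCR and capillary electrophoresis; gain of signal relative to DMSO.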

For test [9], the target named is human Thyroid hormone Receptor alpha (TRa), THRA (gene 7067) (UniProt P10827). The test can be described thus: ATG_hTRa_XSP1: Attagene TRANS-FACTORIAL Multi-Species (XSP1) HepG2 Assay for human Thyroid hormone Receptor alpha (TRa) (AID 2283805). The procedure, abridged: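 Reporter transcripts from the human TRa-Gal4 TRANS unit quantified by RT-PCR, fluorescent labeling and capillary electrophoresis after 24 hours of chemical exposure in transfected HepG2 cells; medium contains 3 nM 6-alpha-fluorotestosterone. Positive direction fit against DMSO.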
Chain of human Thyroid hormone Receptor alpha (TRa), THRA (gene 7067) (P10827 whole entry, looked up, the tested form may be a part): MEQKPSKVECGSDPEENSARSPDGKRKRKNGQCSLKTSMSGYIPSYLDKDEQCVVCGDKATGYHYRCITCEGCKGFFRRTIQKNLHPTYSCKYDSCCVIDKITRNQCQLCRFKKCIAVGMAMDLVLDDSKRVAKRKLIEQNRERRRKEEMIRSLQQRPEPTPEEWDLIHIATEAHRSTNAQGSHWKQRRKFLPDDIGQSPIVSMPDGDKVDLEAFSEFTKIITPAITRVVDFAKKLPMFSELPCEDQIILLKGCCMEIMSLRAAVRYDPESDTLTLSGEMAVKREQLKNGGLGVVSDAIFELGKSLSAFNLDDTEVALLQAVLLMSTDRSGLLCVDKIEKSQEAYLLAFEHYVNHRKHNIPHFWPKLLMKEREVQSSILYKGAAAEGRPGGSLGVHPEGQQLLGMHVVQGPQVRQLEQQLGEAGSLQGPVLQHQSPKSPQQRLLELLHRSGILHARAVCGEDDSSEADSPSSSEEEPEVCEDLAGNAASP

Test [10] addresses zebrafish Thyroid Hormone Receptor alpha (TRa), thraa (gene 30670) (UniProt Q98867). As to the kind of experiment: ATG_zfTRa_XSP1: Attagene TRANS-FACTORIAL Multi-Species (XSP1) HepG2 Assay for zebrafish Thyroid Hormone Receptor alpha (TRa) (AID 2283807). In short, it runs like this: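 Reporter transcripts driven by a chimeric zebrafish TRa–Gal4 protein were measured by RT-PCR with fluorescent labelling and capillary electrophoresis. These came from transiently transfected HepG2 cells after 24 h chemical exposure, with 3 nM 6-alpha-fluorotestosterone added; baseline was DMSO.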

Test [11] addresses human Thyroid hormone Receptor beta (TRb), THRB (gene 7068) (UniProt P10828). The test can be described thus: ATG_hTRb_XSP1: Attagene TRANS-FACTORIAL Multi-Species (XSP1) HepG2 Assay for human Thyroid hormone Receptor beta (TRb) (AID 2283808). In short, it runs like this:
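Readout is reporter mRNA induction measured by RT-PCR, fluorescent labelling and capillary electrophoresis, fitted upward relative to DMSO. Transiently transfected human HepG2 cells expressing NR-Gal4 chimeras were dosed for 24 h, medium containing 3 nM 6-alpha-fluorotestosterone.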

In test [12] the target is zebrafish Thyroid Hormone Receptor beta (TRb), thrb (gene 30607) (UniProt Q9PVE4). As to the kind of experiment: ATG_zfTRb_XSP1: Attagene TRANS-FACTORIAL Multi-Species (XSP1) HepG2 Assay for zebrafish Thyroid Hormone Receptor beta (TRb) (AID 2283809). The procedure, abridged:
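HepG2 cells transiently transfected with multiplexed GAL4-UAS reporter units expressing chimeric zebrafish TRb–Gal4. Dosed 24 h with 3 nM 6-alpha-fluorotestosterone present; reporter mRNA measured by RT-PCR, HpaI digestion and capillary electrophoresis; gain of signal versus DMSO.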

The test system of test [13] is frog Estrogen Receptor (ESR2), gene 100174814. The test can be described thus: ATG_frER2_XSP1: Attagene TRANS-FACTORIAL Multi-Species (XSP1) HepG2 Assay for frog Estrogen Receptor (ESR2) (AID 2283774). In short, it runs like this:
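HepG2, transient MRTU transfection (GAL4-UAS reporters, exogenous NR-Gal4 chimeras); 24 h compound exposure; 3 nM 6α-fluorotestosterone co-added; total RNA → RT-PCR → 6-FAM primer extension → HpaI → CE. Positive direction vs DMSO.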

Test [14] deals with frog Estrogen Receptor (ESR1), gene 398734. As to the kind of experiment: ATG_frER1_XSP1: Attagene TRANS-FACTORIAL Multi-Species (XSP1) HepG2 Assay for frog Estrogen Receptor (ESR1) (AID 2283777). The procedure, abridged:
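Transient MRTU transfection, HepG2 (human liver); 24 h dosing, 3 nM 6α-fluorotestosterone co-added; RNA → RT-PCR → 6-FAM labeling → CE; upward activity vs DMSO.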

For test [15], the target named is chicken Estrogen Receptor (ESR1), ESR1 (gene 396099) (UniProt P06212). The test can be described thus: ATG_chERa_XSP1: Attagene TRANS-FACTORIAL Multi-Species (XSP1) HepG2 Assay for chicken Estrogen Receptor (ESR1) (AID 2283779). The procedure, abridged: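 Read-out: fluorescent reporter mRNA fragments resolved by capillary electrophoresis after RT-PCR and HpaI digestion. Transfected HepG2 cells carried chimeric NR-Gal4 constructs, were dosed 24 h with 3 nM 6-alpha-fluorotestosterone added, and activity was fitted upward relative to DMSO.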
Chain of chicken Estrogen Receptor (ESR1), ESR1 (gene 396099) (P06212 whole entry, looked up, the tested form may be a part): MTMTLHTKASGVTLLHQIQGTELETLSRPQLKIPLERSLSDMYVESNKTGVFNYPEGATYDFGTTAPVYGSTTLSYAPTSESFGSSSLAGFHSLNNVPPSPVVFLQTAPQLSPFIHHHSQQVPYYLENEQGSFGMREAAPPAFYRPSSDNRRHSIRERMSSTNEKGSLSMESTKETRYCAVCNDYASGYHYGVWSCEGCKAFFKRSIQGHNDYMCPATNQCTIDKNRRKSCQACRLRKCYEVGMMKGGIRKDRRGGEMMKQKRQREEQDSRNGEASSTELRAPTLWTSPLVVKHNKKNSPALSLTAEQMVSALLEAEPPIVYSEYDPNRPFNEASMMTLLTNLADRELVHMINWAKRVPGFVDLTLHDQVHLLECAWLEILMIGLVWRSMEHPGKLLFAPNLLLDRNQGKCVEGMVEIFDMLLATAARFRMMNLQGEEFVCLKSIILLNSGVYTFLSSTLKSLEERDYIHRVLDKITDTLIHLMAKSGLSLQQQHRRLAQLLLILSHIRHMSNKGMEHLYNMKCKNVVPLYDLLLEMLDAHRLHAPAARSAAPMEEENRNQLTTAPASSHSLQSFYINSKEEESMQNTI

The subject of test [16] is turtle Estrogen Receptor (ESR1), gene 101933533. The test can be described thus: ATG_trERa_XSP1: Attagene TRANS-FACTORIAL Multi-Species (XSP1) HepG2 Assay for turtle Estrogen Receptor (ESR1) (AID 2283781). The procedure, abridged:
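Transfect HepG2 with reporter units → dose chemical 24 h (medium has 3 nM 6-alpha-fluorotestosterone) → isolate RNA, RT-PCR → FAM primer extension, HpaI digest → capillary electrophoresis; gain of signal vs DMSO.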

Test [17] deals with turtle Thyroid Hormone Receptor, alpha (TRa), gene 101949057. The test can be described thus: ATG_trTRa_XSP1: Attagene TRANS-FACTORIAL Multi-Species (XSP1) HepG2 Assay for turtle Thyroid Hormone Receptor, alpha (TRa) (AID 2283806). The procedure, abridged:
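After 24 h chemical exposure, reporter transcripts were measured by RT-PCR with fluorescent primer extension, HpaI digestion and capillary electrophoresis. Cells were transiently transfected HepG2 expressing exogenous NR-Gal4 chimeras; medium contained 3 nM 6-alpha-fluorotestosterone; fitted upward relative to DMSO.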

Chain of Peroxisome proliferator-activated receptor gamma (Homo sapiens) (P37231 whole entry, looked up, the tested form may be a part): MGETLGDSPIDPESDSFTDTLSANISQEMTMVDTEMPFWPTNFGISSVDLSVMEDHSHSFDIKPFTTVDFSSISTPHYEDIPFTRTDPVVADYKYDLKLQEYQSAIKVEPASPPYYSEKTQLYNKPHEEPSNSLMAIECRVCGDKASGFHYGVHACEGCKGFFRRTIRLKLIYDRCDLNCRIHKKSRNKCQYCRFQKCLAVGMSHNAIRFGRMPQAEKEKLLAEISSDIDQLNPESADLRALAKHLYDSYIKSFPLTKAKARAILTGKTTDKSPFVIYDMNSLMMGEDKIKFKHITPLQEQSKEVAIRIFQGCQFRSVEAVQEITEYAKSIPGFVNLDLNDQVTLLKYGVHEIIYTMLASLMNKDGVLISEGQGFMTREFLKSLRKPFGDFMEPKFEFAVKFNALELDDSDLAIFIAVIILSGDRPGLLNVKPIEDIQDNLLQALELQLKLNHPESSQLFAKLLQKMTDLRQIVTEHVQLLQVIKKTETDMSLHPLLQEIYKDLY
Chain of human Thyroid hormone Receptor beta (TRb), THRB (gene 7068) (P10828 whole entry, looked up, the tested form may be a part): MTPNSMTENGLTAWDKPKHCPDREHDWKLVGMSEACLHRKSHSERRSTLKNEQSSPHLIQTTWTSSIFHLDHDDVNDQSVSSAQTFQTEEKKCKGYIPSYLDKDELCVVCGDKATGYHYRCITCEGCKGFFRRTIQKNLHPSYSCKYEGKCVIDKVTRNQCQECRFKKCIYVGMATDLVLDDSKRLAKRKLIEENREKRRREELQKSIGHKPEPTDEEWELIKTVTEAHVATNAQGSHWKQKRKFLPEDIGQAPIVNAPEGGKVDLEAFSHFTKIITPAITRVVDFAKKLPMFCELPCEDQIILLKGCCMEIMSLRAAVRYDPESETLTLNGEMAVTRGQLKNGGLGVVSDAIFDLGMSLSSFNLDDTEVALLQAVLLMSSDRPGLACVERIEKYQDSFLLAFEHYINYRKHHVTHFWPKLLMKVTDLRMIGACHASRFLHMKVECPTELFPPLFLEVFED
Chain of zebrafish Thyroid Hormone Receptor beta (TRb), thrb (gene 30607) (Q9PVE4 whole entry, looked up, the tested form may be a part): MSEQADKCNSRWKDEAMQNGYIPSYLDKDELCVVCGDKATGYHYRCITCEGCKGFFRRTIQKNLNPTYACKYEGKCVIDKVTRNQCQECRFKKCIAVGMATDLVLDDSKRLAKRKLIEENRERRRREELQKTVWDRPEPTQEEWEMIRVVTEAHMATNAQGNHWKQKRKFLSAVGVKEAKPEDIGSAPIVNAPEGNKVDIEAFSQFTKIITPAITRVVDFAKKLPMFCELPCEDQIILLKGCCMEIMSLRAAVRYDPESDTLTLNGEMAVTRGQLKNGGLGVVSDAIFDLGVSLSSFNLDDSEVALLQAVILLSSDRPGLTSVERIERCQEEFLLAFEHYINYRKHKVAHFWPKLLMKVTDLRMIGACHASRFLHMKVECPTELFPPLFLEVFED
Chain of zebrafish Thyroid Hormone Receptor alpha (TRa), thraa (gene 30670) (Q98867 whole entry, looked up, the tested form may be a part): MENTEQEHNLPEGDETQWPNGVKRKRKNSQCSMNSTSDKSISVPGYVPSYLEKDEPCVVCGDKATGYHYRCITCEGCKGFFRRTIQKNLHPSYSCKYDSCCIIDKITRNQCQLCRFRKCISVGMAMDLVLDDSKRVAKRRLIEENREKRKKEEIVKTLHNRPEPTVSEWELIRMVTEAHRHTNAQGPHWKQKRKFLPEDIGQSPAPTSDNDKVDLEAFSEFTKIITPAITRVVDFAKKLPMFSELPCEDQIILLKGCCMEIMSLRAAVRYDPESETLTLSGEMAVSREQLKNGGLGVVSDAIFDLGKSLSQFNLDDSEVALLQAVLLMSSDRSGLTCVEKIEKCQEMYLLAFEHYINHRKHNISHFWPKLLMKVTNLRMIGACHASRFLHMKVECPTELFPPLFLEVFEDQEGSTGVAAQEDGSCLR
Chain of Nuclear receptor subfamily 1 group I member 2 (Mus musculus) (O54915 whole entry, looked up, the tested form may be a part): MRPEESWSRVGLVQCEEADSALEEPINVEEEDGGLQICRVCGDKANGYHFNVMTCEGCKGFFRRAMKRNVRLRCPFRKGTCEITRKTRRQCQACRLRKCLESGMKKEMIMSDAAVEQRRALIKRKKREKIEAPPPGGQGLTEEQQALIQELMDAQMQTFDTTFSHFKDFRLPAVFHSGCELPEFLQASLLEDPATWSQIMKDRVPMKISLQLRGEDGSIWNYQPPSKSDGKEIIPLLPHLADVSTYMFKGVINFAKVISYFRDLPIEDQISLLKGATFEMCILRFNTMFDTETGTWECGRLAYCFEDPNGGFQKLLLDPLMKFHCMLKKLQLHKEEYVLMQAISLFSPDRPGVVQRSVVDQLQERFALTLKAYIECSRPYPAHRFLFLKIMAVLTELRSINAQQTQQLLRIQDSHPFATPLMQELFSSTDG

As for `OC[C@H]1O[C@@H](O[C@H]2[C@H](O)[C@@H](O)[C@H](O)O[C@@H]2CO)[C@H](O)[C@@H](O)[C@H]1O`, the concentration at half-maximal activity (AC50) in [1] is 603 nM (active).

Take `CC/C(=C(\c1ccccc1)c1ccc(OCCN(C)C)cc1)c1ccccc1`: the AC50 in test [1] is 10400 nM (active); in test [2] it was 11000 nM (active); in test [3], 17.7 µM (active) [middle of 5 runs]. The molecule was called inactive in test [2], in [4], in test [5], in [6], in test [7] and in [8]. Also, the molecule was classed as inactive in test [9], in test [10], in test [11] and in test [12].

With `C#C[C@]1(O)CC[C@H]2[C@@H]3CCc4cc(O)ccc4[C@H]3CC[C@@]21C`, the AC50 was 0.273 nM (active) in test [13]; 30500 nM (active) in [2]; 0.0393 nM (active) in test [14]; 0.0617 nM (active) in test [15]; 0.0403 nM (active) in [16]. The call in test [1], in test [2], in test [4], in test [5], in test [6] and in test [9] was inactive. The outcome in test [17], in test [10], in test [11] and in [12] was inactive.

On to `CCCCCCCCCOS(=O)(=O)O`, for which the outcome in test [1] and in [2] was inactive.

Consider `CC(=O)CC(=O)N(C)C`, for which the outcome in test [1] and in test [2] was inactive.

As to `NC(N)=S`, the result in test [1] and in [2] was inactive.

In the case of `CNC(=C[N+](=O)[O-])NCCSCc1ccc(CN(C)C)o1`, the outcome in test [1] and in test [2] was inactive.

As to `CC(=O)Oc1c(C)c(C)c2c(c1C)CC[C@@](C)(CCC[C@H](C)CCC[C@H](C)CCCC(C)C)O2`, the molecule was classed as inactive in [1].

On to `CC(=O)OC(C)(C)C`, for which the molecule was called inactive in test [1].

For the molecule `CC1=CCC(=C(C)C)CC1`, the molecule was called inactive in test [1].

With `CCCC(O)C(CC)CO` (stereo not drawn), in test [1], the molecule was classed as inactive.

As for `CC(=O)c1ccc2ccccc2c1`, the molecule was classed as inactive in test [1] and in test [2].

For the molecule `CN(C)C(=O)Nc1ccccc1`, the result in [1] and in [2] was inactive.

Turning to `O=C(O)C1=NN(c2ccc(S(=O)(=O)O)cc2)C(=O)C1`, the AC50 in test [1] was 8670 nM (active).

In the case of `CCOCC(C)O` (stereo not drawn), the molecule was called inactive in [1] and in test [2].
